Experimental data from PubChem BioAssay (Tox21).
Records with an inconclusive call do not appear. Activity calls are given as the source filed them. Unless noted, calls follow the shape of the full dose curve.

Key:
[1] = Nuclear factor erythroid 2-related factor 2/antioxidant responsive element (Nrf2/ARE) small molecule agonists: qHTS cell viability counter screen in human keratinocytes (AID 1919968; active = well fitted curve in the direction sought with a large enough effect in the repeat runs; an effect the other way counts as inactive or inconclusive; also: nearly all actives have a fitted effect of over 55% in size; also: potency is read from the fitted curve at half-maximal effect)
In short: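 Cells of the KeratinoSens line were plated at 1,500 per well and left for 5 h before compound transfer from DMSO stocks. After a 23 h incubation (37 C, 5% CO2), CellTiter-Fluor was added. Signal was taken as fluorescence intensity 1 h later.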

[2] = Nuclear factor erythroid 2-related factor 2/antioxidant responsive element (Nrf2/ARE) small molecule agonists: luciferase reporter gene qHTS assay in human keratinocytes (AID 1919969); also: nearly all actives have a fitted effect of over 35% in size; also: potency is read from the fitted curve at half-maximal effect
[3] = molecular target: Gonadotropin-releasing hormone receptor (Homo sapiens) (UniProt P30968); test: Human gonadotropin-releasing hormone receptor (GnRHR) small molecule agonists, calcium flux assay in GnRHR-HEK293 cells (AID 1920063); also: nearly all actives have a fitted effect of over 35% in size
Chain of Gonadotropin-releasing hormone receptor (Homo sapiens) (P30968 whole entry, looked up): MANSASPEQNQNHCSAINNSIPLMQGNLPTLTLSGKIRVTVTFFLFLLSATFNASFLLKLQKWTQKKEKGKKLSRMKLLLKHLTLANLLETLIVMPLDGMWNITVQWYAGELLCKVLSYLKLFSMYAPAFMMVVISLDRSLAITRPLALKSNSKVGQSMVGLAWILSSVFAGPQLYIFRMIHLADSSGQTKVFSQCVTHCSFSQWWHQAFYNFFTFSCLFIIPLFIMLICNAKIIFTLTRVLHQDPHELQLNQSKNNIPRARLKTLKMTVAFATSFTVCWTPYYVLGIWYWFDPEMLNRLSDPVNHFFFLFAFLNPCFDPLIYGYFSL
In short: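 Compounds dissolved in DMSO are pin-transferred onto dye-loaded GnRHR-HEK293 cells, which were seeded 18 h before at 37 C/5% CO2. Calcium signal is read as fluorescence intensity at 1 s intervals for 3 min.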

[4] = molecular target: KiSS-1 receptor (Homo sapiens) (UniProt Q969F8); test: Human kisspeptin (KISS1R) small molecule agonists, calcium flux assay in KISS1R-HEK293 cells (AID 1920064; active = well fitted curve in the direction sought with a large enough effect in the repeat runs; an effect the other way counts as inactive or inconclusive)
Chain of KiSS-1 receptor (Homo sapiens) (Q969F8 whole entry, looked up): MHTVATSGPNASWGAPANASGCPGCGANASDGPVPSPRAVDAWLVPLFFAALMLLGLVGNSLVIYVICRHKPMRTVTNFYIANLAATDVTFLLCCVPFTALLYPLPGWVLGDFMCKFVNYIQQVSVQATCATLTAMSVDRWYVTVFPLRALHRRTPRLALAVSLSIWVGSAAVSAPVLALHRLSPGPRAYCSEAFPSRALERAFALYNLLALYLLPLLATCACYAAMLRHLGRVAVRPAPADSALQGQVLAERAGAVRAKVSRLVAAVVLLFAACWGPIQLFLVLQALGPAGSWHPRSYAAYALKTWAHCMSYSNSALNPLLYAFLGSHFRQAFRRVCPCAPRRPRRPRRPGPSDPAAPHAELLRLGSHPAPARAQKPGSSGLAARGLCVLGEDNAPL
In short: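 Cell line: HEK293, stable human KISS1R. Dye loading 1 h at 37 C after 18 h culture. Read: kinetic fluorescence, 480/540 nm, 3 min at 1 s intervals.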

[5] = G protein-coupled receptor (GPCR) small molecule agonists, calcium flux assay: HEK293 wild type cell line counter screen (AID 1920065)
In short: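 Tox21 10K compounds, 15 concentrations each in triplicate, pin-transferred in DMSO onto dye-loaded cells; kinetic read at 480/540 nm for 3 min, 1 s intervals.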

[6] = p53 small molecule agonists, cell-based qHTS assay with human liver microsomes (AID 1963577);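 also: p53 response element beta-lactamase reporter cells with liver microsomes plus NADPH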
In short: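 With metabolic activation: human liver microsomes (0.5 mg/mL final) plus NADPH (0.5 mg/mL final) added alongside compounds to p53RE-bla cells; 16 h 37 C exposure; beta-lactamase read by LiveBLAzer fluorescence.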

[7] = p53 small molecule agonists, cell-based qHTS assay with rat liver microsomes (AID 1963578)
In short: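 Metabolic activation by rat liver microsomes and NADPH, each 0.5 mg/mL final, added right after compounds to p53RE-bla reporter cells (4,000/well, plated 5 h earlier). 16 h at 37 C, then LiveBLAzer substrate for 2 h at room temperature in the dark; fluorescence read-out.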

[8] = p53 small molecule agonists, cell-based qHTS assay with rat liver microsomes: qHTS cell viability counter screen (AID 1963580); also: nearly all actives have a fitted effect of over 45% in size; also: potency is read from the fitted curve at half-maximal effect
In short: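 Cytotoxicity counter screen: intracellular ATP read by CellTiter-Glo luminescence in the p53 reporter wells. HCT-116 p53RE-bla cells were treated for 16 h at 37 C alongside rat liver microsomes and NADPH, each 0.5 mg/mL final.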

[9] = p53 small molecule agonists, cell-based qHTS assay: qHTS cell viability counter screen (AID 1963581); also: nearly all actives have a fitted effect of over 45% in size
In short: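 ATP content measured by luminescence in HCT-116 p53RE-bla cells treated 16 h at 37 C, same wells as the reporter screen.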

[10] = p53 small molecule agonists, cell-based qHTS assay (AID 1963582; active = well fitted activation curve with a large enough effect in the signal ratio in the repeat runs, not every such curve was filed as active; the % refers to the signal ratio)
In short: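 16 h compound exposure (37 C) of p53 response element–bla cells, preceded by 5 h recovery at 37 C/5% CO2; read-out via LiveBLAzer B/G FRET substrate, 2 h RT, fluorescence intensity.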

[11] = cAMP Responsive Elements (CRE) small molecule agonists, cell-based qHTS assay (AID 1963590)
In short: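 HEK 293T cells stably bearing CRE-bla were plated at 2,000 cells per well and rested 18 h. Compounds, positive controls or DMSO were added for 3 h at 37 C. LiveBLAzer B/G substrate was then loaded for 2 h at room temperature.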

[12] = cAMP Responsive Elements (CRE) small molecule antagonists, cell-based qHTS assay (AID 1963591; active = well fitted inhibition curve with a large enough effect in the signal ratio in the repeat runs, not every such curve was filed as active; the % refers to the signal ratio)
In short: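 First, CRE-bla HEK293T cells settled 18 h at 37 C. Next, compound and 0.25 uM final NKH477 were applied for 3 h. Last, LiveBLAzer B/G substrate was loaded for 2 h at room temperature.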

[13] = molecular target: Beta-2 adrenergic receptor (Homo sapiens) (UniProt P07550); test: Adrenergic beta2 receptor (ADRB2) small molecule antagonists, cell-based qHTS assay (AID 1963592); also: series mostly up to about 92 µM; nearly all actives have a fitted effect of over 50% in size
Chain of Beta-2 adrenergic receptor (Homo sapiens) (P07550 whole entry, looked up): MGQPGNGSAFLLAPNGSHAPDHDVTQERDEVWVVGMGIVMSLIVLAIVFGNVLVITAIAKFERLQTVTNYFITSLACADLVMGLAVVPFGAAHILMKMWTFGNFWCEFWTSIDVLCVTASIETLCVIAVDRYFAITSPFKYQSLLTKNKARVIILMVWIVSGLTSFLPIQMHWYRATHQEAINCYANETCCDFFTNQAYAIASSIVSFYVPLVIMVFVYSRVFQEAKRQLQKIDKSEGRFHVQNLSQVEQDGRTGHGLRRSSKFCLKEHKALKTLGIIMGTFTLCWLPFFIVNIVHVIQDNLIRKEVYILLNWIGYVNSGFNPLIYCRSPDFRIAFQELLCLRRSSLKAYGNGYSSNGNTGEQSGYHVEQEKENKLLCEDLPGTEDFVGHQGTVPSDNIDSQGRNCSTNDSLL
In short: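 Assay format: CHO-ADRB2 cells, 18-20hr seeding at 37C/5% CO2, then compound plus 1nM isoproterenol agonist mix for 0.5hr RT. Homogeneous time-resolved fluorescence cAMP detection after 1hr, expressed as 665/615 nm ratio.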

[14] = molecular target: Beta-2 adrenergic receptor (Homo sapiens) (UniProt P07550); test: Adrenergic beta2 receptor (ADRB2) small molecule agonists, cell-based qHTS assay (AID 1963593);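 also: CHO cells stably overexpressing human ADRB2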
In short: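 CHO cells stably over-expressing ADRB2 were plated overnight at 37C, then dosed with compounds plus a stimulation mix containing 100uM IBMX and 25uM Ro-20-1724 for 0.5hr at room temperature. cAMP was measured by HTRF competition, 1hr.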

[15] = molecular target: D(2) dopamine receptor (Homo sapiens) (UniProt P14416); test: Dopamine D2 receptor (DRD2) small molecule antagonists, cell-based qHTS assay (AID 1963595; active = well fitted inhibition curve with a large enough effect in the signal ratio in the repeat runs, with a control signal flat; the % refers to the signal ratio; also: potency is read from the fitted curve at half-maximal effect)
Chain of D(2) dopamine receptor (Homo sapiens) (P14416 whole entry, looked up): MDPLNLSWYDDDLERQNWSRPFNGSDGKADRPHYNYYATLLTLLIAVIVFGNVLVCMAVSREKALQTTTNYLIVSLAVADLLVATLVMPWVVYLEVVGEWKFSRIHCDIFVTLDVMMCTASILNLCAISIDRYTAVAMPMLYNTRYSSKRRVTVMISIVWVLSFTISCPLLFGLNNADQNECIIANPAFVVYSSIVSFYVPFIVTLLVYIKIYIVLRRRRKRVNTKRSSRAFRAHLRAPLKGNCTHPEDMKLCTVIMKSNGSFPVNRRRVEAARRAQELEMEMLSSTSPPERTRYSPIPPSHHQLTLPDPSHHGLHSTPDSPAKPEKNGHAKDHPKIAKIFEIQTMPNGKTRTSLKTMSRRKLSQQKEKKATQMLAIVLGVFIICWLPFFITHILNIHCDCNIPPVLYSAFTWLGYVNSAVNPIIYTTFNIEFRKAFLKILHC
In short: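 Antagonism was scored as restored cAMP in HEK293-DRD2 cells. These cells were stimulated with 200 nM NKH477 and 12 nM quinpirole for 30 min at room temperature, in the presence of 0.1 mM Ro20-1724.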

[16] = molecular target: 5-hydroxytryptamine receptor 2A (Homo sapiens) (UniProt P28223); test: 5-hydroxytryptamine receptor 2A (HTR2A) small molecule antagonists, cell-based qHTS assay (AID 1963586); also: nearly all actives have a fitted effect of over 45% in size
Chain of 5-hydroxytryptamine receptor 2A (Homo sapiens) (P28223 whole entry, looked up): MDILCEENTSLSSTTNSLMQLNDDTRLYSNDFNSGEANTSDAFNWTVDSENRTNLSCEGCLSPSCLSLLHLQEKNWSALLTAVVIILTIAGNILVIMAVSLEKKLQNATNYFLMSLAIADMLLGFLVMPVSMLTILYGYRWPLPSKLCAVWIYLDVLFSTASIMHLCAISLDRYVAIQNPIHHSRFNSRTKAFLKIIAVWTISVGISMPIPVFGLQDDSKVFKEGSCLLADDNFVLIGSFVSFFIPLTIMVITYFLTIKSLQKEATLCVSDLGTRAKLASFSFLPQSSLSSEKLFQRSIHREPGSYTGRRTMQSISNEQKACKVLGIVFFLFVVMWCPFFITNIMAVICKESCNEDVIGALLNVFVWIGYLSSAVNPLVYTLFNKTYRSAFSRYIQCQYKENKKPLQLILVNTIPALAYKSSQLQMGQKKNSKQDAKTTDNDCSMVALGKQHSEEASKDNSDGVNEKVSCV
In short: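 CHO cells stably expressing human HTR2A were plated for 18 h at 37 C, then loaded with calcium dye for 1 h. Compounds were preincubated 5 min at room temperature before DOI (4 nM solution) was added. Kinetic fluorescence was read for 3 min.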

[17] = molecular target: 5-hydroxytryptamine receptor 2A (Homo sapiens) (UniProt P28223); test: 5-hydroxytryptamine receptor 2A (HTR2A) small molecule agonists, cell-based qHTS assay (AID 1963587); also: nearly all actives have a fitted effect of over 30% in size
In short: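 Kinetic calcium-flux fluorescence (2 min, 1 sec intervals) after compound addition in agonist mode. HTR2A-CHO cells were cultured 18 h, then dye-loaded 1 h at 37 C.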

[18] = molecular target: Muscarinic acetylcholine receptor M1 (Homo sapiens) (UniProt P11229); test: Cholinergic receptor muscarinic 1 (CHRM1) small molecule antagonists, cell-based qHTS assay (AID 1963588); also: nearly all actives have a fitted effect of over 40% in size
Chain of Muscarinic acetylcholine receptor M1 (Homo sapiens) (P11229 whole entry, looked up): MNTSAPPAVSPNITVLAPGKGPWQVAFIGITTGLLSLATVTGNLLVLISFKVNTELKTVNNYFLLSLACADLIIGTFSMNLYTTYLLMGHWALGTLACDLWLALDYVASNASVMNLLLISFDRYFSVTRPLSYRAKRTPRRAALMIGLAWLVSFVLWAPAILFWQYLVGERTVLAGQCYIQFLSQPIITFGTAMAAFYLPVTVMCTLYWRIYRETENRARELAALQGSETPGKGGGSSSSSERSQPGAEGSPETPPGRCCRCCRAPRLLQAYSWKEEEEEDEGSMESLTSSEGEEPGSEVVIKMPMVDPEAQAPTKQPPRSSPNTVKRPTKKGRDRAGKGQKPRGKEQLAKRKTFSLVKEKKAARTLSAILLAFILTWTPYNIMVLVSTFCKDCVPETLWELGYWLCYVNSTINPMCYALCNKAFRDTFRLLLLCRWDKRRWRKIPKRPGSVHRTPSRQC
In short: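 Compounds were tested at 15 concentrations in three independent runs. Dye-loaded CHRM1-CHO cells were exposed 5 min at room temperature before stimulation by acetylcholine added at 50nM. Intracellular calcium was read kinetically on FDSS for 3 min.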

[19] = molecular target: Muscarinic acetylcholine receptor M1 (Homo sapiens) (UniProt P11229); test: Cholinergic receptor muscarinic 1 (CHRM1) small molecule agonists, cell-based qHTS assay (AID 1963589); also: nearly all actives have a fitted effect of over 35% in size
In short: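 Homogeneous fluorescence calcium flux, agonist mode. Human M1-expressing CHO cells; compound dosed at 15 concentrations, three independent runs; signal sampled every 1 sec.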

[20] = molecular target: D(2) dopamine receptor (Homo sapiens) (UniProt P14416); test: Dopamine D2 receptor (DRD2) small molecule agonists, cell-based qHTS assay (AID 1963594); also: nearly all actives have a fitted effect of over 35% in size
In short: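 cAMP accumulation in DRD2-HEK293 cells measured by HTRF after 1 h detection; compounds added 10 min before NKH477 (200nM […]) forskolin-analogue stimulation, 30 min at room temperature, with Ro20-1724 present at 0.1 mM final.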
% is scaled to controls: 0 for no effect and ±100 for the full control effect.

CCN[C@@H]1C[C@H](N)[C@@H](OC2OC(CN)=CCC2N)[C@H](O)[C@H]1O[C@H]1OC[C@](C)(O)[C@H](NC)[C@H]1O (some centres not stated)
inactive: activity change, negative = cytotoxicity [1] -5.32% [at 0.349 µM] | activity, positive = activation [2] 8.13% [at 0.349 µM] | activity change [3] -1.46% [at 0.217 µM, hits give high values] | activation [4] -0.712% [at 0.29 µM] | activation [5] 1.44% [at 0.217 µM] | activation [6] 2.31% [at 0.249 µM] | activation [7] -0.776% [at 0.249 µM] | activity change, negative = cytotoxicity [8] -10.4% [at 0.249 µM] | activity change, negative = cytotoxicity [9] -18.4% [at 0.249 µM] | activation [10] 5.55% [at 0.249 µM] | activation [11] -0.986% [at 0.349 µM] | activity change, negative = inhibition [12] -9.29% [at 0.349 µM] | activity change, negative = inhibition [13] -0.979% [at 0.349 µM] | activation [14] 7.07% [at 0.349 µM] | activity change, negative = inhibition [15] 14.9% [at 0.348 µM]

Clc1nc(C(Cl)(Cl)Cl)c(Cl)c(Cl)c1Cl
active: Potency [1] 48.6 µM | Potency [2] 21.7 µM
inactive: Potency [3] | outcome [4] | outcome [5] | Potency [6] | Potency [7] | Potency [8] | Potency [9] | Potency [16] | Potency [17] | Potency [18] | Potency [19] | Potency [13] | Potency [20] | Potency [15]

CC(C)OCC1CO1 (configuration not stated)
active: Potency [2] 30.5 µM
inactive: Potency [1] | Potency [3] | outcome [4] | outcome [5] | Potency [6] | Potency [7] | Potency [8] | Potency [10] | Potency [16] | Potency [17] | Potency [18] | Potency [19] | Potency [11] | Potency [12] | Potency [13] | Potency [20] | Potency [15]

COc1cc2c(cc1OC)-c1cc3ccc(OC)c(OC)c3c[n+]1CC2
inactive: Potency [1] | Potency [2] | Potency [3] | outcome [4] | outcome [5] | Potency [6] | Potency [7] | Potency [8] | Potency [9] | Potency [17] | Potency [18] | Potency [19] | Potency [12]

CCn1cc(C(=O)O)c(=O)c2cc(F)c(N3CCN(C)CC3)cc21
inactive: activity change, negative = cytotoxicity [1] 14.8% [at 19 µM] | activity, positive = activation [2] -5.55% [at 19 µM] | activity change [3] -1.03% [at 11.8 µM, hits give high values] | activation [4] -0.924% [at 15.8 µM] | activation [5] -0.469% [at 11.8 µM] | activation [6] 0.192% [at 13.5 µM] | activation [7] -1.11% [at 13.6 µM] | activity change, negative = cytotoxicity [8] -0.739% [at 13.5 µM] | activity change, negative = cytotoxicity [9] -4.59% [at 13.5 µM] | activation [11] -2.07% [at 19 µM] | activity change, negative = inhibition [12] -14.3% [at 18.9 µM] | activity change, negative = inhibition [13] 0.624% [at 19 µM] | Potency [14] | activation [20] 19.5% [at 19 µM] | activity change, negative = inhibition [15] 4.28% [at 18.9 µM]

CCCCCCCCCCCC[N+](C)(C)CCCCCCCCCCCC
active: Potency [1] 24.3 µM | Potency [8] 40.8 µM | Potency [15] 43.3 µM
inactive: Potency [2] | Potency [3] | outcome [4] | outcome [5] | Potency [6] | Potency [7] | Potency [9] | Potency [16] | Potency [17] | Potency [18] | Potency [19] | Potency [13]
